# Measured values: PubChem BioAssay (Tox21)
# Values without a mark were called inactive. Records with an inconclusive call do not appear. Entries that show only a call come without a potency. Active and inactive are the calls of the source. Unless noted, calls come from the whole dose curve; as a rule, active = well fitted curve in the direction sought with a large enough effect in the repeat runs; inconclusive = weak or mixed curves; inactive = no such curve, though single readings can be large; an effect the other way counts as inactive or inconclusive.
# What was measured:
# [1] = molecular target: Thyrotropin receptor (Homo sapiens) (UniProt P16473); test: qHTS assay to identify small molecule agonists of the thyroid stimulating hormone receptor (TSHR) signaling pathway (AID 1224843; calls by dose curve; note: nearly all actives have a fitted effect of over 45% in size; note: potency is the fitted concentration of half-maximal effect)
# Chain of Thyrotropin receptor (Homo sapiens) (P16473 whole entry, looked up): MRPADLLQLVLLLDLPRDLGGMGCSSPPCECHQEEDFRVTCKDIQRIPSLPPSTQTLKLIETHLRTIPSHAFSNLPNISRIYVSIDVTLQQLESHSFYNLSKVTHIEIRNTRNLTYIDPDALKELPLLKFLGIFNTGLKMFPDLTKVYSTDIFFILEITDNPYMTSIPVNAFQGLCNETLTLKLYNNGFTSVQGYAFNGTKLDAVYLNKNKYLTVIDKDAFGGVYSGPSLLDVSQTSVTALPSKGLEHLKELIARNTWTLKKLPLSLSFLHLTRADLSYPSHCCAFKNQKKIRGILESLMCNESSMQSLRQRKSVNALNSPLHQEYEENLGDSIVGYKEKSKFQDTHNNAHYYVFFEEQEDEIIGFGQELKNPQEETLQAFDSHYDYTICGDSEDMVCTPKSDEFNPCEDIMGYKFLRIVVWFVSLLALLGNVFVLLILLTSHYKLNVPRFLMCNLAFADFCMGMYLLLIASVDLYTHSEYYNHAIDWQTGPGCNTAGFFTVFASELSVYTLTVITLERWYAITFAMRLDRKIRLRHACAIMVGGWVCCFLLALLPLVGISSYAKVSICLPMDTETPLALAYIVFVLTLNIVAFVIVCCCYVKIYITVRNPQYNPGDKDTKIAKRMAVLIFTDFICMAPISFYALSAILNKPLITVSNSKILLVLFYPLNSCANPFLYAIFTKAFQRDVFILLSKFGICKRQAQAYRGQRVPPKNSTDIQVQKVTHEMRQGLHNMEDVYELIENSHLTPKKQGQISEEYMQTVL
# How it was run: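 Using 15 concentrations per compound in triplicate, cAMP production was monitored in TSHR-HEK293 cells after 30 min compound incubation at RT; HTRF reagents followed, with fluorescence intensity recorded after 1 h.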
# [2] = qHTS assay to identify small molecule agonists of the hypoxia (HIF-1) signaling pathway - cell viability counter screen (AID 1224844; calls by dose curve; note: nearly all actives have a fitted effect of over 50% in size)
# How it was run: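 CellTiter-Glo luminescence read-out, 30 min RT, taken in the same wells as the beta-lactamase HRE reporter assay; HRE-bla ME-180 cells, 0.5% dialyzed FBS, 17 hr compound treatment at 37C, 5% CO2.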
# [3] = qHTS assay to identify small molecule agonists of H2AX (AID 1224845; active = well fitted activation curve with a large enough effect in the signal ratio in the repeat runs, not every such curve was filed as active; the % refers to the signal ratio)
# How it was run: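 Wild-type CHO-K1 cells plated overnight, then exposed 3 hr at 37C to compounds at 15 concentrations (0.76% DMSO). Lysed, then HTRF anti-pH2AX(S139)-cryptate/anti-H2AX-d2 detection after 24 hr at room temperature; emissions 665 and 620 nm.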
# [4] = qHTS assay to identify small molecule agonists of H2AX - cell viability counter screen (AID 1224847; calls by dose curve; note: top concentration of the series differs between compounds; nearly all actives have a fitted effect of over 30% in size)
# How it was run: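 Cytotoxicity counter screen in wild-type CHO-K1 cells: a 3 hr compound treatment at 37C across 15 concentrations, followed by CellTiter-Glo luminescence to gauge viable cells.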
# [5] = qHTS RealTime-Glo MT Cell Viability Assay in HepG2 cells - 24 hour (AID 1224867); note: nearly all actives have a fitted effect of over 50% in size
# How it was run: (§1)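 Cells + NanoLuc/prosubstrate dispensed (600 cells/well) → 5 h at 37 C/5% CO2 → compounds in DMSO transferred → 40 h incubation at 37 C, luminescence read at 0, 8, 16, 24, 32, 40 h.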
# [6] = qHTS RealTime-Glo MT Cell Viability Assay in HEK293 cells - 32 hour (AID 1224868); note: nearly all actives have a fitted effect of over 50% in size; note: potency is the fitted concentration of half-maximal effect; for activity change, negative = cytotoxic: top concentration of the series differs between compounds
# How it was run: (§2)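 Tox21 10K qHTS, HEK293, 600 cells/well, RealTime-Glo reagent co-dispensed with cells; 5 h preincubation, compound by pintool, 37 C, luminescence at 0–40 h.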
# [7] = A CellTox Green Cytotoxicity Assay to monitor cytotoxicity in HEK293 cells - 0 hour (AID 1224869); note: nearly all actives have a fitted effect of over 50% in size
# How it was run: (§3)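 Read-out: fluorescence of a cell-impermeant cyanine dye staining DNA of dead cells, proportional to cytotoxicity. HEK293, 600 cells/well with reagent, compound (23 nL DMSO) added after 5 h; reads at 0, 8, 16, 24, 32, 40 h.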
# [8] = qHTS RealTime-Glo MT Cell Viability Assay in HepG2 cells - 40 hour (AID 1224870); note: nearly all actives have a fitted effect of over 50% in size
# How it was run: (§4)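 HepG2 cells mixed with RealTime-Glo MT reagents (NanoLuc plus cell-permeant prosubstrate) were seeded at 600 cells/well, incubated 5 h at 37 C/5% CO2, then pinned with compounds in DMSO; nonlytic luminescence tracked viability during 40 h treatment.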
# [9] = A CellTox Green Cytotoxicity Assay to monitor cytotoxicity in HEK293 cells - 40 hour (AID 1224871); note: nearly all actives have a fitted effect of over 45% in size
# How it was run: as §3
# [10] = qHTS RealTime-Glo MT Cell Viability Assay in HEK293 cells - 16 hour (AID 1224872); note: nearly all actives have a fitted effect of over 50% in size; note: potency is the fitted concentration of half-maximal effect; for activity change, negative = cytotoxicity: top concentration of the series differs between compounds
# How it was run: as §2
# [11] = qHTS RealTime-Glo MT Cell Viability Assay in HepG2 cells - 8 hour (AID 1224873); note: nearly all actives have a fitted effect of over 55% in size
# How it was run: as §4
# [12] = qHTS RealTime-Glo MT Cell Viability Assay in HEK293 cells - 40 hour (AID 1224874); details: RealTime-Glo luminescence; max response: stronger effect = lower value; note: nearly all actives have a fitted effect of over 50% in size; note: potency is the fitted concentration of half-maximal effect
# How it was run: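 Luminescence readout at each listed time point; HEK293, 600 cells/well, RealTime-Glo MT reagent added with cells; compounds pinned (23 nL in DMSO) after 5 h at 37 C; continuous culture at 37 C.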
# [13] = A CellTox Green Cytotoxicity Assay to monitor cytotoxicity in HEK293 cells - 24 hour (AID 1224875); note: nearly all actives have a fitted effect of over 45% in size
# How it was run: as §3
# [14] = A CellTox Green Cytotoxicity Assay to monitor cytotoxicity in HepG2 cells - 16 hour (AID 1224876); note: nearly all actives have a fitted effect of over 45% in size
# How it was run: (§5)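 HepG2, 600 cells/well premixed w/ CellTox Green; 5 h settle, 37 C/5% CO2; pintool cpd add (DMSO); 37 C, 40 h; fluorescence read at 0, 8, 16, 24, 32, 40 h.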
# [15] = qHTS RealTime-Glo MT Cell Viability Assay in HepG2 cells - 32 hour (AID 1224877); note: nearly all actives have a fitted effect of over 55% in size
# How it was run: as §1
# [16] = A CellTox Green Cytotoxicity Assay to monitor cytotoxicity in HepG2 cells - 40 hour (AID 1224879); note: nearly all actives have a fitted effect of over 40% in size
# How it was run: as §5
# [17] = A CellTox Green Cytotoxicity Assay to monitor cytotoxicity in HepG2 cells - 24 hour (AID 1224878); note: nearly all actives have a fitted effect of over 45% in size
# How it was run: as §5
# [18] = qHTS assay to identify small molecule antagonists of the estrogen related receptor (ERR) signaling pathway from Tox21 library (AID 1224848); note: nearly all actives have a fitted effect of over 50% in size
# How it was run: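 Tox21 10K compounds in DMSO tested for ERR pathway antagonism in NTP's ERR cell line; 18 h, 37 C exposure; ONE-Glo luminescence.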
# [19] = qHTS assay to identify small molecule agonists of the estrogen related receptor (ERR) signaling pathway from Tox21 library (AID 1224849; calls by dose curve; note: nearly all actives have a fitted effect of over 15% in size); details: ERR reporter cell line, ONE-Glo luciferase, 18 h; at 92.4 µM (top of the series) unless noted
# How it was run: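 Luminescence readout (ONE-Glo, 30 min RT) after 18 h compound exposure at 37 C of NTP-supplied ERR reporter cells; cells were plated 6 h before compound addition by pin tool.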
# [20] = qHTS assay to identify small molecule agonists of the hypoxia (HIF-1) signaling pathway (AID 1224846; active = well fitted activation curve with a large enough effect in the signal ratio in the repeat runs, not every such curve was filed as active; the % refers to the signal ratio)
# How it was run: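 Beta-lactamase FRET read-out (CCF4-AM substrate) from ME-180 cells carrying an HRE-driven bla reporter, after 17 hrs compound exposure at 37C/5% CO2. Cells were seeded at 2,000 per well in 0.5% dialyzed FBS medium and preincubated 5 hrs.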
smiles,measurement,setting,value
CCN1CCC[C@H]1CNC(=O)c1c(O)c(Cl)cc(Cl)c1OC,Potency,[1],inactive
same,Potency,[2],inactive
same,outcome,[3],inactive
same,Potency,[4],inactive
same,Potency,[5],inactive
same,Potency,[6],inactive
same,Potency,[7],inactive
same,Potency,[8],inactive
same,Potency,[9],inactive
same,Potency,[10],inactive
same,Potency,[11],inactive
same,max response,[12],-0.593%
same,Potency,[13],inactive
same,Potency,[14],inactive
same,Potency,[15],inactive
same,Potency,[16],inactive
CCCN(CCC)CCc1cccc2c1CC(=O)N2,Potency,[1],inactive
same,Potency,[2],inactive
same,outcome,[3],inactive
same,Potency,[4],inactive
same,Potency,[5],inactive
same,Potency,[7],inactive
same,Potency,[8],inactive
same,Potency,[9],inactive
same,Potency,[10],inactive
same,Potency,[11],inactive
same,max response,[12],5.11%
same,Potency,[13],inactive
same,Potency,[14],inactive
same,Potency,[15],inactive
same,Potency,[17],inactive
same,Potency,[16],inactive
C[C@](N)(Cc1ccc(O)cc1)C(=O)O,activation,[1],-7.31% [at 8.39 µM]
same,"activity change, negative = cytotoxicity",[2],3.27% [at 6.97 µM]
same,activation (H2AX phosphorylation),[3],-0.087% [at 14 µM]
same,"activity change, negative = cytotoxicity",[4],2.42% [at 14 µM]
same,"activity, negative = inhibition",[18],3.87% [at 8.39 µM]
same,"activity change, negative = cytotoxicity",[5],0.0825% [at 6.97 µM]
same,"activity change, negative = cytotoxic",[6],1.02% [at 6.97 µM]
same,cytotoxicity,[7],5.11% [at 6.97 µM]
same,"activity change, negative = cytotoxic",[8],4.28% [at 6.97 µM]
same,cytotoxicity increase,[9],1.26% [at 6.97 µM]
same,"activity change, negative = cytotoxicity",[10],1.36% [at 6.97 µM]
same,"viability change, negative = cytotoxic",[11],1.11% [at 6.97 µM]
same,activity change,[13],"2.77% [at 6.97 µM, stronger effect = higher value]"
same,cytotoxicity increase,[14],-1.17% [at 6.97 µM]
same,"activity change, negative = cytotoxic",[15],3.47% [at 6.97 µM]
same,cytotoxicity,[17],-1.48% [at 6.97 µM]
same,cytotoxicity increase,[16],-2.6% [at 6.97 µM]
O=C(CCCN1CCC(O)(c2cccc(C(F)(F)F)c2)CC1)c1ccc(F)cc1,Potency,[1],inactive
same,Potency,[2],inactive
same,outcome,[3],inactive
same,Potency,[4],inactive
same,Potency,[18],inactive
same,Potency,[5],inactive
same,Potency,[6],19 µM (active)
same,Potency,[7],inactive
same,Potency,[8],inactive
same,Potency,[9],inactive
same,Potency,[10],19 µM (active)
same,Potency,[11],inactive
same,Potency,[12],21.3 µM (active)
same,Potency,[13],inactive
same,Potency,[14],inactive
same,Potency,[15],inactive
CCn1ccnc1CC1COc2ccccc2O1 (stereo unspecified),Potency,[1],inactive
same,Potency,[2],inactive
same,outcome,[3],inactive
same,Potency,[4],inactive
same,Potency,[18],inactive
same,"activity change, positive = activation",[19],8.29% [at 42.5 µM]
same,Potency,[5],inactive
same,Potency,[7],inactive
same,Potency,[8],inactive
same,Potency,[9],inactive
same,Potency,[10],inactive
same,Potency,[11],inactive
same,Potency,[13],inactive
same,Potency,[14],inactive
same,Potency,[15],inactive
same,Potency,[17],inactive
same,Potency,[16],inactive
NS(=O)(=O)c1cc(C(=O)O)cc(N2CCCC2)c1Oc1ccccc1,Potency,[1],inactive
same,Potency,[2],inactive
same,outcome,[3],inactive
same,Potency,[4],inactive
same,Potency,[18],inactive
same,"activity change, positive = activation",[19],0.186% [at 42.5 µM]
same,Potency,[5],inactive
same,Potency,[6],inactive
same,Potency,[7],inactive
same,Potency,[8],inactive
same,Potency,[9],inactive
same,Potency,[10],inactive
same,Potency,[11],inactive
same,max response,[12],-15.6%
same,Potency,[14],inactive
same,Potency,[15],inactive
same,Potency,[17],inactive
same,Potency,[16],inactive
c1cnc(N2CCN(Cc3ccc4c(c3)OCO4)CC2)nc1,Potency,[1],inactive
same,Potency,[2],inactive
same,outcome,[3],inactive
same,Potency,[4],inactive
same,Potency,[5],inactive
same,Potency,[6],inactive
same,Potency,[7],inactive
same,Potency,[8],inactive
same,Potency,[9],inactive
same,Potency,[10],inactive
same,Potency,[11],inactive
same,max response,[12],-13%
same,Potency,[14],inactive
same,Potency,[15],inactive
same,Potency,[17],inactive
same,Potency,[16],inactive
COc1ccc(CCN(C)CCCC(C#N)(c2cc(OC)c(OC)c(OC)c2)C(C)C)cc1OC (stereo unspecified),Potency,[1],2.11 µM (active)
same,Potency,[2],inactive
same,outcome,[3],inactive
same,Potency,[4],inactive
same,Potency,[5],inactive
same,Potency,[6],21.3 µM (active)
same,Potency,[7],inactive
same,Potency,[8],inactive
same,Potency,[9],inactive
same,Potency,[10],10.7 µM (active)
same,Potency,[11],inactive
same,Potency,[12],23.9 µM (active)
same,Potency,[14],inactive
same,Potency,[15],inactive
CCN1CCC[C@H]1CNC(=O)c1cc(S(N)(=O)=O)ccc1OC,Potency,[1],inactive
same,Potency,[2],inactive
same,outcome,[3],inactive
same,Potency,[4],inactive
same,Potency,[5],inactive
same,Potency,[6],inactive
same,Potency,[7],inactive
same,Potency,[8],inactive
same,Potency,[9],inactive
same,Potency,[10],inactive
same,Potency,[11],inactive
same,max response,[12],-3.58%
same,Potency,[13],inactive
same,Potency,[14],inactive
same,Potency,[15],inactive
same,Potency,[16],inactive
CCOC(=O)Nc1ccc(NCc2ccc(F)cc2)nc1N,Potency,[1],inactive
same,Potency,[2],inactive
same,outcome,[3],inactive
same,Potency,[4],inactive
same,"activity change, positive = activation",[19],-17.8% [at 42.5 µM]
same,Potency,[5],inactive
same,Potency,[6],inactive
same,Potency,[8],inactive
same,Potency,[9],inactive
same,Potency,[10],inactive
same,Potency,[11],inactive
same,max response,[12],-2.14%
same,Potency,[14],inactive
same,Potency,[15],inactive
same,Potency,[17],inactive
same,Potency,[16],inactive
O=C(O)c1ccccc1OP(=O)(O)O,Potency,[1],inactive
same,Potency,[2],inactive
same,outcome,[3],inactive
same,Potency,[4],inactive
same,Potency,[18],inactive
same,Potency,[5],inactive
same,Potency,[6],inactive
same,Potency,[7],inactive
same,Potency,[8],inactive
same,Potency,[9],inactive
same,Potency,[10],inactive
same,Potency,[11],inactive
same,max response,[12],-0.358%
same,Potency,[14],inactive
same,Potency,[15],inactive
same,Potency,[16],inactive
OCCCC1CCCCC1,Potency,[1],inactive
same,Potency,[2],inactive
same,outcome,[20],inactive
same,Potency,[4],inactive
same,Potency,[18],inactive
same,"activity change, positive = activation",[19],-0.619%
same,Potency,[5],inactive
same,Potency,[6],inactive
same,Potency,[7],inactive
same,Potency,[8],inactive
same,Potency,[9],inactive
same,Potency,[10],inactive
same,Potency,[11],inactive
same,max response,[12],11.3%
same,Potency,[13],inactive
same,Potency,[14],inactive
same,Potency,[15],inactive
same,Potency,[16],inactive
